Source: PubChem BioAssay
CSC inhib = cancer stem cell viability inhibitors, primary screen, luminescence | AID 2717, 2010 | 300,000 tested, 1.1% active | cancer stem cell-like cells viability | inhibition, % at 7.5 µM; in the data active means inhibition above about 75%; inconclusive means no clear call, values can overlap the other calls; tested in HMLE shEcad cells
Calb FLC = C. albicans growth inhibition with fluconazole, primary screen, CaCi-2 strain, Alamar Blue fluorescence | C. albicans CaCi-2 (fluconazole-resistant clinical isolate) + fluconazole, 48 h | 300,000 tested, 0.57% active | AID 1979, 2009 | growth inhibition, % (concentration not given with the values);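 active means growth inhibition above about 58% in most replicates, limit read from the data, passing the limit was not always enough; inconclusive means exactly half the replicates above a set limit; inactive means most replicates below a set limit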;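 further: all wells also contain fluconazole at 8 µg/ml as a sub-toxic cotreatment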
Mdm2 MdmX PPI = inhibitors of human Mdm2-MdmX association, primary screen, cell-based, luminescence, split luciferase, SaOS-2, uHTS. Protein Mdm4 (Homo sapiens) + E3 ubiquitin-protein ligase Mdm2 (Homo sapiens), …. SaOS-2 split-luciferase Mdm2/MdmX complementation. inhibition, % at 8 µM. 330,000 tested, 3% active;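 active means inhibition of at least 50% at 8 µM in the primary screen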
PP1 inh = PP1-alpha phosphatase inhibitors, primary screen, counter-screen for PP5 inhibitor project, biochemical, fluorescence, OMFP substrate, single point. Serine/threonine-protein phosphatase PP1-alpha catalytic subunit (Homo sapiens), P62136. purified PP1alpha. inhibition, % at 6.7 µM. 320,000 tested, 0.9% active;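 active means inhibition above the mean inhibition of all tested compounds plus 3 SD, computed separately for each screening campaign, cut at about 15% in these data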
Target sequence (P62136 whole entry, looked up): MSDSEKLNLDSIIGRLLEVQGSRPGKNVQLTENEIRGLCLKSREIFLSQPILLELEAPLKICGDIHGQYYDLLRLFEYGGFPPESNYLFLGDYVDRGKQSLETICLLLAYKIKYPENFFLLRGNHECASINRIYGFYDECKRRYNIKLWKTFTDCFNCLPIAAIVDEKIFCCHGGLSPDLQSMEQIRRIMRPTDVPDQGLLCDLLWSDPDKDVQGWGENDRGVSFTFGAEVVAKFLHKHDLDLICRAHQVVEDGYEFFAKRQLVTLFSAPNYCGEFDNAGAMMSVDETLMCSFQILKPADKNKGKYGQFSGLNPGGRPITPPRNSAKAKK
Beta apoptosis = inhibitors of cytokine-induced beta cell apoptosis, primary screen, luminescence; INS-1E cytokine-induced death, ATP luminescence, 48 h; percent of positive-control rescue, neutral wells zero; protection from apoptosis, % (concentration not given with the values); 300,000 tested, 0.8% active;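 active means Every replicate reaches about 75%, or at least half do and their mean reaches it too, limit read from the data; inconclusive means At least half of replicates reach the limit but their mean does not; inactive means Under half of replicates reach the limit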;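 further: higher means more ATP so stronger rescue from cytokine killing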
PP5 primary = PP5 phosphatase inhibitors, primary screen, biochemical, fluorescence. AID 1987, 2009. inhibition, % at 6.7 µM. 320,000 tested, 0.18% active. purified PP5c, OMFP substrate fluorescence. Serine/threonine-protein phosphatase 5 (Homo sapiens), P53041;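 active means inhibition above the campaign's mean inhibition across all tested compounds plus 3 SD, cut at about 9.5% in these data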
PP1 confirm = PP1 phosphatase inhibitors, confirmation, biochemical, fluorescence, OMFP substrate, triplicate; purified PP1alpha; inhibition, % at 6.7 µM; 1,900 tested, 52% active; shares compounds with PP1 inh;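 active means mean PP1 inhibition above a set limit taken from the earlier primary screen, cut at about 15% in these data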
PP5 counter = PP5 phosphatase inhibition by PP1 hits, confirmation, counter-screen for PP1 inhibitor project, biochemical, fluorescence, triplicate | shares compounds with PP1 inh | purified PP5c, OMFP fluorescence | inhibition, % at 6.7 µM | 1,900 tested, 4% active;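 active means mean PP5 inhibition over triplicate wells above about 9.5% taken from the earlier PP1 screen, limit read from the data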
Large screens that a line does not name were inactive (follow-up assays come after a bar, where shown). An excerpt weighted towards active compounds, which were near 4.9% of everything screened.

N/C(=N\OC(=O)c1cccc(Br)c1)c1ccc(Br)cc1	none
COc1ccc(NC(=O)Nc2ccc3c(c2)N(C)C(=O)CS3)cc1OC	none
CCN(C[C@H]1N[C@@](C)(C(=O)OC)[C@H]2C(=O)N(C)C(=O)[C@@H]12)C(=O)Nc1ccc(Cl)cc1	none (no result: CSC inhib, Calb FLC, PP1 inh, PP5 primary)
CSc1nc(NCCOCCO)c2sc3nc(-c4ccco4)c4c(c3c2n1)CCC4	PP1 inh 45 | PP1 confirm 25 | PP5 counter inactive
CC(C)CCc1noc(CN(C)CCC2CCOCC2)n1	none
Cc1cc(C)c2[nH]c(=O)c(CN(CC3CCCO3)C(=S)Nc3ccccc3)cc2c1 (configuration not stated)	none
CN(C)c1ccc(C(C(=O)NC2CCCC2)N(C(=O)c2ccco2)C2CC2)cc1 (configuration not stated)	none
Cc1cc(C)n(-c2ccc(NC(=O)C3CCCCN3C(=O)c3ccoc3)cc2)n1 (configuration not stated)	none (no result: PP1 inh, PP5 primary)
CCc1nnc(NC(=O)Nc2ccc(Cl)cc2)s1	none
COC/C=C/C1=CC2=CC(=O)C(C)(OC(=O)c3cnc4ccccc4n3)C(=O)C2=CN1Cc1ccccc1 (configuration not stated)	PP1 inh 23 | PP1 confirm inactive | PP5 counter 15
Cc1cccc(S(=O)(=O)NC2CCCCCCC2)c1	none
CCOC(=O)C1CCCN(c2ccc(NC(=O)c3snc4c(=O)[nH]cnc34)cc2)C1 (configuration not stated)	PP1 inh 23 | PP1 confirm 26 | PP5 counter inactive
Cc1ccc(NC(=O)Nc2cccn(Cc3c(F)cccc3Cl)c2=O)cc1	none
CCCN(CCC)CCCNC(=S)Nc1ccc2nc(N3CCN(C)CC3)cc(C)c2c1	none
COC(=O)c1cccc2nc3c(C(C)O)cccc3nc12 (configuration not stated)	none (no result: Beta apoptosis)
O=C(Nc1nc(-c2ccccn2)cs1)c1ccc(Br)s1	CSC inhib 97, Calb FLC 93, PP1 inh 31, Beta apoptosis 85 | PP1 confirm 17 | PP5 counter inactive
Cc1cc(-c2csc(NC(=O)c3ccc(=O)[nH]c3)n2)c(C)n1Cc1ccco1	PP1 inh 45 | PP1 confirm 34 | PP5 counter inactive
CC1CCCCN1C(=O)CSc1nnc2c(n1)[nH]c1ccc(F)cc12 (configuration not stated)	none
CCc1cccc(CC)c1NC(=O)COC(=O)C1(C)CC1(Cl)Cl (configuration not stated)	none
Cc1cccc(NC(=O)Cn2nnc(C(=O)Nc3ccc(F)c(Cl)c3)c2N)c1	PP1 inh 19 | PP1 confirm inactive | PP5 counter inactive
CN(c1ccccc1)S(=O)(=O)c1ccc(C(=O)Nc2nnc(C3CC3)o2)cc1	PP1 inh 22 | PP1 confirm 19 | PP5 counter inactive
CCN(CC)CCNC(=O)C(=O)Nc1cc2c3c(c1)CCN3C(=O)CC2	PP1 inh 18 | PP1 confirm inactive | PP5 counter inactive
CCOC(=O)c1[nH]c2ccccc2c1NC(=O)Nc1ccc(OC)cc1	none
O=C1NC[C@@H](Cc2cccc3ccccc23)N(CCCCC2CCCCC2)C1=O	CSC inhib 88, PP1 inh 21 | PP1 confirm inactive | PP5 counter inactive
CCCCCc1c2c(cc(O)c1C(=O)O)OC(=O)c1c(cc(OC)cc1C(=O)CCCC)O2	PP1 inh 25 | PP1 confirm 28 | PP5 counter inactive
COc1cc(/C=C2/SC(=S)NC2=O)ccc1OS(=O)(=O)c1ccc(C)cc1	CSC inhib 102, PP1 inh 26 | PP1 confirm 31 | PP5 counter inactive
COc1ccc([C@H]2Oc3cc(O)cc(O)c3C(=O)C2[C@@H]2C(=O)c3c(O)cc(O)cc3O[C@@H]2c2ccc(OC)cc2)cc1 (some centres not stated)	CSC inhib 142, PP1 inh 25 | PP1 confirm inactive | PP5 counter inactive
CCC(C)c1ccc(OCc2ccc(C(=O)OC)o2)cc1 (configuration not stated)	none
Cc1ccc(-c2ccc(SCC(=O)Nc3ccc4c(c3)OCCO4)nn2)cc1	PP1 inh 38 | PP1 confirm inactive | PP5 counter inactive
CCn1c(CC(=O)Nc2ccc(C)c(Cl)c2)nnc1SCc1ccc(Cl)c(Cl)c1	none
Clc1ccccc1C(c1ccccc1)(c1ccccc1)n1ccnc1	PP1 inh 18 (no result: Calb FLC) | PP1 confirm inactive | PP5 counter inactive
CC1CCN(CCC(=O)N/N=C/c2ccc([N+](=O)[O-])cc2)CC1	none
C#CCOCCOCCOCCNc1nc(N2CCN(C(=O)CCCCCCCCCCNC(=O)Cn3cc(CCCCCN)nn3)CC2)nc(N2CCN(C(=O)CCCCCCCCCCNC(=O)[C@@H](CCSC)n3cc(CCO)nn3)CC2)n1	PP1 inh 36 (no result: Calb FLC) | PP1 confirm 41 | PP5 counter inactive
Cc1cc(C)n(Cc2ccc(C(=O)N/N=C/c3ccc(-c4ccc([N+](=O)[O-])cc4)o3)o2)n1	PP1 inh 33 | PP1 confirm 28 | PP5 counter inactive
C=CCN(CC=C)C(=O)c1ccc(OC2CCN(Cc3ccccn3)CC2)cc1	none
COCCCN=C1NN=C(c2cc(C)n(-c3ccccc3F)c2C)CS1	none
C#CCOCCOCCOCCNc1nc(N2CCN(C(=O)CCCCCCCCCCNC(=O)Cn3cc(CCCCCN)nn3)CC2)nc(N2CCN(C(=O)CCCCCCCCCCNC(=O)Cn3cc(CCCCCN)nn3)CC2)n1	PP1 inh 33 (no result: Calb FLC) | PP1 confirm inactive | PP5 counter inactive
CN1CCN(c2ccc(S(=O)(=O)N3CCCCC3)cc2NC(=O)c2ccc(C#N)cc2)CC1	none
